Measurements as given in PubChem BioAssay AID1117359 (Southern Research Institute, 2015).
About 460 (31%) of roughly 1,500 compounds were called active.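 How the source made its calls: active means viability at or below 80% at any tested concentration, marking the compound as toxic; inactive means the rest.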 Only a sample is shown. Measured potencies and affinities stand elsewhere.

Assay: viability loss in THP-1 monocytes – THP-1 cells, cytotoxicity control for Vif-APOBEC3G degradation inhibitor project, dose response (AID 1117359)
Conditions: THP-1 viability, CellTiter-Glo luminescence, 72 h; series mostly up to 40 µM

| Structure (SMILES) | outcome |
| --- | --- |
| COC(=O)C1=C(O)/C(=C\c2ccc(CNC(=O)C(=O)Nc3ccc(C)cc3)o2)N=C1C | inactive |
| CC(Sc1nnc(C2CC2)n1C)C(=O)Nc1ccc(N2CCOCC2)cc1 (stereo not given) | inactive |
| CC1=C(C#N)C(=O)N(C2CCS(=O)(=O)C2)C(=O)/C1=C\c1ccco1 (stereo not given) | inactive |
| O=C1c2ccccc2C(=O)N1/N=C/c1ccc(O)c(O)c1O | inactive |
| Nc1ccc(Nc2ccccc2)c(S(=O)(=O)O)c1 | inactive |
| Cc1ccc(NC(=O)COc2ccc(/C=N/NC(=O)CSCc3ccccc3)cc2)cc1 | inactive |
| CCCCC1=CC2=CC(=O)C(C)(OC(=O)c3cnc4ccccc4n3)C(=O)C2=CO1 (stereo not given) | inactive |
| c1cnc(N2CCN(c3cnccn3)CC2)nc1 | inactive |
| COc1ccc(CN2CCNC(=O)C2CC(=O)NC2CCCC2)cc1OC (stereo not given) | inactive |
| CCN(CC)S(=O)(=O)c1ccc(C(=O)NCc2n[nH]c(=S)n2-c2ccccc2OC)cc1 | inactive |
| Cc1ccc2c(c1)NC(=O)c1cc([N+](=O)[O-])ccc1O2 | inactive |
| NS(=O)(=O)c1ccc(NC(=O)COC(=O)CC2Sc3ccccc3NC2=O)cc1 (stereo not given) | inactive |
| CCOC(=O)c1ccc(NS(=O)(=O)c2ccc3oc(=O)[nH]c3c2)cc1 | inactive |
| COC(=O)c1ccc(C(=O)OC)c(NC(=O)Cc2cccs2)c1 | inactive |
| CC[C@H](C)[C@H](NC(N)=O)C(=O)NCCc1ccc(OC)cc1 | inactive |
| COc1ccc(CCNC(=O)/C=C/c2ccco2)cc1 | inactive |
| Nc1ccc(Oc2ncccn2)cc1 | inactive |
| CCOC(=O)c1[nH]nc(-c2c(O)cc(C)cc2O)c1-c1csc(C)n1 | inactive |
| O=C(Nc1ccccc1)c1ccc(S(=O)(=O)N(CCO)CCO)cc1 | inactive |
| CC(C)OCCCNC(=O)c1cccs1 | inactive |
| CC(C)CN1C(=O)c2ccc(C(=O)Nc3ccc(O)cc3C(=O)O)cc2C1=O | inactive |
| CS(=O)(=O)c1ccc(Cl)c(NC(=O)COC(=O)COc2ccc3c(c2)CCC3)c1 | inactive |
| CCOc1ccc(NC(=O)CCS(=O)(=O)c2ccc(Br)cc2)cc1 | inactive |
| Cc1nccn1CC(=O)N/N=C/c1ccc(O)c(O)c1 | inactive |
| Oc1ccc(N=Cc2sc3ccccc3c2Cl)cc1 | inactive |

| Structure (SMILES) | outcome |
| --- | --- |
| Cc1ccsc1C=Nc1ccc(O)cc1 | inactive |
| NC(=S)N=Nc1c(O)cc(O)c2[nH]c(=O)ccc12 | inactive |
| Cc1n[nH]c(=S)n(NC(=O)/C=C/C(=O)Nn2c(=S)[nH]nc(C)c2=O)c1=O | inactive |
| CCN(CC)C(=O)NCc1c(C)cc(C)cc1C | inactive |
| CCOC(=O)C(=O)Cc1cccnn1 | inactive |
| CC(=O)c1ccc(S(=O)(=O)Nc2cccc(-n3cnnn3)c2)cc1 | inactive |
| CC1CCC(NC(=O)CCS(=O)(=O)c2ccc3c(c2)CCN3C(=O)C2CC2)CC1 (stereo not given) | inactive |
| CCc1ccc(-c2nc(SCC(=O)c3c(N)n(C4CC4)c(=O)[nH]c3=O)n[nH]2)cc1 | inactive |
| COCCn1c(SCC(=O)N2CCC(C)CC2)nc2c([nH]c3ccccc32)c1=O | inactive |
| O=C(c1ccc2nc(-c3ccco3)c(-c3ccco3)nc2c1)N1CCN(c2ncccn2)CC1 | inactive |
| N#Cc1ccccc1S(=O)(=O)N1CCN(C(=O)CN2CCCC2c2cccs2)CC1 (stereo not given) | inactive |
| Cc1ccccc1OCC(=O)OCC(=O)c1ccc(OC(=O)c2ccccc2)cc1 | inactive |
| Cc1cc(C(=O)NNC(=O)CCC2CCCCC2)c(C)o1 | inactive |
| COc1ccccc1OCC(=O)NCC1CCCN(Cc2cnn(C(C)C)c2)C1 (stereo not given) | inactive |
| CCOc1ccc(N(CC(=O)NCCC2=CCCCC2)S(=O)(=O)c2ccccc2)cc1 | inactive |
| CC(Oc1cccc2cccnc12)C(=O)N/N=C/c1ccc2c(c1)OCO2 (stereo not given) | inactive |
| O=C(c1cc(COc2cccc3cccnc23)on1)N1CCC[C@H]1CO | inactive |
| CC(=O)Nc1ccc(NC(=O)CN(c2cccc(C(C)=O)c2)S(C)(=O)=O)cc1 | inactive |
| COc1ccc(-n2c(Cc3cccn3C)nnc2SCC(=O)Nc2ccccc2)cc1 | inactive |
| Cn1c(N)c(C(=O)CCl)c(=O)n(Cc2ccccc2)c1=O | inactive |
| CCOC(=O)c1cc2c(n(-c3ccccc3)c1=O)CC(C)(C)CC2=O | inactive |
| O=C(O)c1cc(-c2ccccc2)on1 | inactive |
| CN1CCN(C(CNC(=O)c2ccc(Br)o2)c2ccc(F)cc2)CC1 (stereo not given) | inactive |
| CC(NC(=O)CSc1nnc2n1CCCCC2)c1ccccc1Cl (stereo not given) | inactive |
| COc1cc(CN2CCNC(=O)C2CC(=O)N(Cc2nccn2C)C(C)C)cc(OC)c1 (stereo not given) | inactive |
